This is a sample that favours compounds with a hit; in the whole collection about 1.3% have one here.
WRN helicase inh – qHTS for Inhibitors of WRN Helicase; Bifunctional 3'-5' exonuclease/ATP-dependent helicase WRN (Homo sapiens), Q14191; Potency, µM (titrated, usually from 114 µM), without a hit: at the highest dose activity change, negative = inhibition, usual class: inhibitors; actives 0.46% (n = 360,000); WRN helicase unwinding, fluorescent forked duplex, kinetic; further: potency means the concentration at half of the fitted maximal effect; on the % scale 0 is the no-effect control and ±100 the full control effect; nearly all actives have a fitted effect of over 55% in size
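WRN at 20 nM final preincubated with compound 15 min at room temperature; reaction started with 100 nM fluorophore/quencher forked duplex oligonucleotide and 2 mM ATP final. Unwinding followed kinetically by red fluorescence (ex 525, em 598 nm).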
PI5P4Ka inh – qHTS for Inhibitors of phosphatidylinositol 5-phosphate 4-kinase (PI5P4K). actives 1.2% (n = 330,000). max response, %. PI5P4Kalpha enzyme, ADP-Glo luminescence, 60 min; active compounds read low; active means max response of -50% or lower; inconclusive means between -30% and -50%; inactive means -30% or higher; further: value at the top dose of about 77 µM; on the % scale 0 is the no-effect control and ±100 the full control effect
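Human PI5P4Kalpha with substrate in 0.038 M HEPES pH 7.4, 0.28 mM EGTA, 0.1% CHAPS, 5% DMSO; reaction started with 5 microM ATP (final), 60 min at room temperature. ADP formed read by ADP-Glo luminescence.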
Tb PGK inh – qHTS Assay to Find Inhibitors of Phosphoglycerate Kinase; actives 0.043% (n = 380,000); PGK/GAPDH coupled, Kinase-Glo luminescence, 60 min; Potency, µM (top dose mostly 57.5 µM), for the others: top-dose activity change, negative = inhibition, actives largely listed as inhibitors; AID 602233, 2012; further: potency means the concentration at half of the fitted maximal effect; on the % scale 0 is the no-effect control and ±100 the full control effect; nearly all actives have a fitted effect of over 60% in size
Target sequence (P07378 whole entry, looked up): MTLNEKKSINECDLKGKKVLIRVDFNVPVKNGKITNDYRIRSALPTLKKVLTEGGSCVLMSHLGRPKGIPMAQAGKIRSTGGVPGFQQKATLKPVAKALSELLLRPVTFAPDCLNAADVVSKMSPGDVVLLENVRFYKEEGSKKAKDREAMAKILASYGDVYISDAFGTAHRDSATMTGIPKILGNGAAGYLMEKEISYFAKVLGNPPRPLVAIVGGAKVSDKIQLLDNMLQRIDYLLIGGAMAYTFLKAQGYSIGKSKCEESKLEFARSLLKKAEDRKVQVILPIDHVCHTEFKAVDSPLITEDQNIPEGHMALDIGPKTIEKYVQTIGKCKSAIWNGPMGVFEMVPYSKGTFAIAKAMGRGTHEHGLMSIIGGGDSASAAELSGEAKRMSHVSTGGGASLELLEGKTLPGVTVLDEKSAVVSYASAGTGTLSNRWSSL
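Recombinant glycosomal PGK reaction used 1,3-bisphosphoglycerate generated in-well by GAPDH (100nM final) in 100mM TEA pH 7.6, 5mM MgCl2, 0.01% Tween-20. After 60 minutes at room temperature, ATP was read by Kinase-Glo Plus luminescence end-point.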
FEN1 inh – qHTS Assay for the Inhibitors of Human Flap endonuclease 1 (FEN1) | P39748 | Recombinant FEN1 flap cleavage, fluorescence, 15 min | Potency, µM (top dose mostly 114 µM), for the others: at the top dose activity change, negative = inhibition, most hits filed as inhibitors | actives 0.35% (n = 390,000) | AID 588795, 2011; further: potency means the concentration at half of the fitted maximal effect; on the % scale 0 is the no-effect control and ±100 the full control effect; nearly all actives have a fitted effect of over 65% in size
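FEN1 at 10 nM preincubated with compounds 15 min at room temperature, then flap DNA substrate added at 50 nM final. Signal read at 0 and 15 min; concentration-response fitted with four-parameter Hill equation.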
Glioma ERSR ind – qHTS for Inducers of the Endoplasmic Reticulum Stress Response (ERSR) in Human Glioma: qHTS | U87-MG GRP78 promoter luciferase reporter, 16 h | Potency, µM, inactives show top-dose activation, most hits filed as activators | actives 0.02% (n = 420,000) | AID 602332, 2012; further: potency means the concentration at half of the fitted maximal effect; series mostly up to about 76 µM; % of control where 0% means no effect; nearly all actives have a fitted effect of over 35% in size
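Stably transfected U87-MG glioma cells carrying a GRP78-based luciferase sensor; 16 h compound incubation. Luminescence end-point read 10 min after Bright-Glo addition at room temperature.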
Pin1 inhibitor – qHTS Assay to Find Inhibitors of Pin1; Potency, µM (doses to about 115 µM), for inactives: at the highest dose activity, negative = inhibition, usual class: inhibitors; Peptidyl-prolyl cis-trans isomerase NIMA-interacting 1 (Homo sapiens), Q13526; Pin1 FP peptide displacement, HiFluor488, 10 min; actives 0.009% (n = 390,000); active means well fitted inhibition curve with a large enough effect in the polarisation, with a control signal flat, not every such curve was filed as active; inconclusive means small, poorly fitted or top-dose-only effect, or effect the other way, or a change in a side signal; inactive means no such curve, though single readings can be large or run the other way; the % refers to the polarisation; further: potency means the concentration at half of the fitted maximal effect; on the % scale 0 is the no-effect control and ±100 the full control effect
Target sequence (Q13526 whole entry, looked up): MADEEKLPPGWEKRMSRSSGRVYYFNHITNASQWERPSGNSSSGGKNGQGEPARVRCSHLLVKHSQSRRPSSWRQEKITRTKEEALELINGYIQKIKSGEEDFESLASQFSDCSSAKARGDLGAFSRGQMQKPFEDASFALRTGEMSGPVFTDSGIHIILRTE
* = called active by the depositor; [ ] = another dose, or the depositor's remark. Unless noted, the call rests on the fitted dose curve; in most records, active means well fitted curve in the direction sought with a large enough effect; inconclusive means small, poorly fitted or top-dose-only effect, or another doubt; inactive means no such curve, though single readings can be large; an effect the other way counts as inactive or inconclusive.

Results for O=c1c2c3nc4ccccc4nc3n(Cc3ccccc3)c2ncn1Cc1ccco1 ?
WRN helicase inh: inconclusive; PI5P4Ka inh: -68*; Tb PGK inh: -3%; FEN1 inh: -18%; Glioma ERSR ind: inconclusive; Pin1 inhibitor: inconclusive

What do the screens show for `N#Cc1ccccc1S(=O)(=O)N1CCN(S(=O)(=O)c2ccc3c(c2)OCCO3)CC1`?
Pin1 inhibitor: 7%

How did Cc1cc(=O)[nH]c(Nc2cccc(C(F)(F)F)c2)n1 do in these assays?
WRN helicase inh: 2%; PI5P4Ka inh: 1; Tb PGK inh: inactive; FEN1 inh: 13%; Glioma ERSR ind: -11%; Pin1 inhibitor: -3%

Results for COc1cc(OC)c(/C=C/c2nccc3ccccc23)c(OC)c1 ?
FEN1 inh: 4µM*; Glioma ERSR ind: -4%

Results for Cn1c(/N=C/c2c(O)ccc3ccccc23)nc2ccccc21 ?
WRN helicase inh: 45µM*; Tb PGK inh: -11%; FEN1 inh: inconclusive; Glioma ERSR ind: 1%; Pin1 inhibitor: -3%

Results for Cn1cccc1/C=C1\SC(=Nc2cccc(O)c2)NC1=O ?
WRN helicase inh: -4%[11.6 µM]; PI5P4Ka inh: -55*; Tb PGK inh: -9%; FEN1 inh: -8%; Glioma ERSR ind: 8%; Pin1 inhibitor: 26%

Results for CC(C)(C)c1ccc(C(=O)NC(=S)NNC(=O)c2cccs2)cc1 ?
WRN helicase inh: -8%; PI5P4Ka inh: -27; Tb PGK inh: -2%; FEN1 inh: -11%; Glioma ERSR ind: 14µM*; Pin1 inhibitor: 2%

What do the screens show for `COc1ccc2c(c1)OC(C)CN(CCNC(=O)C1CCOC1)C2` (stereo not given)?
Glioma ERSR ind: -6%

How did COc1ccc(Cl)cc1NC(=O)CN(C)C1CCCCC1 do in these assays?
WRN helicase inh: 3%; PI5P4Ka inh: 5; Tb PGK inh: inactive; FEN1 inh: 10%; Glioma ERSR ind: -3%; Pin1 inhibitor: -3%

What do the screens show for `Cc1cc2c(s1)c1cnn(Cc3c(F)ccc(C)c3Cl)c(=O)c1n2C`?
Pin1 inhibitor: 1%

What do the screens show for `Cc1ccccc1C1(CC(=O)N2CCCCC2c2cccnc2)CC(=O)N(C2CCCC2)C1=O` (stereo not given)?
Glioma ERSR ind: -2%

What do the screens show for `CC(=O)Nc1ccc(S(=O)(=O)NC(CC(=O)N(C)Cc2ccccc2)C(C)C)cc1` (stereo not given)?
WRN helicase inh: -17%; PI5P4Ka inh: -53*; Tb PGK inh: 4%; FEN1 inh: -4%; Glioma ERSR ind: -1%; Pin1 inhibitor: -4%

Results for CCCCn1c(N)c(N(CC(C)C)C(=O)c2cc(=O)[nH]c3ccccc23)c(=O)[nH]c1=O ?
WRN helicase inh: -11%; PI5P4Ka inh: 5; Tb PGK inh: -1%; FEN1 inh: 9%; Glioma ERSR ind: -2%; Pin1 inhibitor: -4%

How did CCOC(=O)C1Nc2ccc(C)cc2C2C=CCC12 (stereo not given) do in these assays?
WRN helicase inh: -7%; PI5P4Ka inh: inconclusive; Tb PGK inh: -10%; FEN1 inh: -11%; Glioma ERSR ind: -3%; Pin1 inhibitor: inconclusive

Results for COc1cc(OC)c(OC)cc1/C=C/c1cc[n+](C)c2ccccc12 ?
FEN1 inh: 40µM*; Glioma ERSR ind: -3%

How did CC1C=CC=CC=CC=CC=CC=CC=CC(OC2OC(C)C(O)C(N)C2O)CC2OC(O)(CC(O)CC(O)C(O)CCC(O)CC(O)CC(=O)OC(C)C(C)C1O)CC(O)C2C(=O)O (stereo not given) do in these assays?
WRN helicase inh: 18µM*; PI5P4Ka inh: 8; Tb PGK inh: inconclusive; FEN1 inh: -17%; Glioma ERSR ind: -5%; Pin1 inhibitor: inconclusive

How did O=C(NCc1nnc2n1CCN(Cc1cc(F)cc(F)c1)CC2)c1cccc(F)c1 do in these assays?
Glioma ERSR ind: -3%

What do the screens show for `CC(=O)/C(C#N)=C1\NC(=O)C(Cc2cc(Cl)ccc2Cl)S1` (stereo not given)?
WRN helicase inh: -3%; PI5P4Ka inh: -53*; Tb PGK inh: -4%; FEN1 inh: 15%; Glioma ERSR ind: -3%; Pin1 inhibitor: -7%

How did CN(C)c1cccc(-c2ncc(F)c(N3CCC(C(N)=O)CC3)n2)c1 do in these assays?
Pin1 inhibitor: -1%

What do the screens show for `Cc1ccc(NC(=O)CN2C(=O)N/C(=C/c3cc(C)n(-c4ccc(C(=O)O)cc4)c3C)C2=O)cc1`?
WRN helicase inh: -7%[11.6 µM]; PI5P4Ka inh: -53*; Tb PGK inh: -21%; FEN1 inh: -10%; Glioma ERSR ind: 1%; Pin1 inhibitor: inconclusive

Results for COc1cc(/C=C(\C#N)C(=O)Nc2cccc(C(=O)O)c2)ccc1OCc1ccc(F)cc1 ?
WRN helicase inh: 0%[11.6 µM]; PI5P4Ka inh: -27; Tb PGK inh: -15%; FEN1 inh: inconclusive; Glioma ERSR ind: 4%; Pin1 inhibitor: -19%

Results for CC(=O)c1cccc(OCC(=O)N(C)CC(=O)NCc2ccco2)c1 ?
WRN helicase inh: inconclusive; PI5P4Ka inh: -20; Tb PGK inh: 14µM*; FEN1 inh: inconclusive; Glioma ERSR ind: -6%

How did O=C1NC(=S)SC1=C1CCCCCC1 do in these assays?
WRN helicase inh: -7%; PI5P4Ka inh: -57*; Tb PGK inh: -1%; FEN1 inh: -2%; Glioma ERSR ind: 1%; Pin1 inhibitor: -7%

How did O=C(CNC(=O)c1ccc2cc[nH]c2c1)OC(C(=O)Nc1cc(C(F)(F)F)ccc1Cl)c1ccccc1 (stereo not given) do in these assays?
Pin1 inhibitor: 10%

How did O=C1NC(=S)S/C1=C\c1ccc(SCc2ccccc2)o1 do in these assays?
WRN helicase inh: inconclusive; PI5P4Ka inh: -77*; Tb PGK inh: inconclusive; FEN1 inh: 79µM*; Glioma ERSR ind: 3%; Pin1 inhibitor: inconclusive

What do the screens show for `COc1ccc(C(=O)NCCN(C)C)c2nc3ccccc3cc12`?
WRN helicase inh: 40%; PI5P4Ka inh: 14; Tb PGK inh: -2%; FEN1 inh: 14µM*; Glioma ERSR ind: inconclusive; Pin1 inhibitor: -8%

How did C=CCOc1c(Br)cc(/C=C2\SC(=Nc3ccccc3)NC2=O)cc1OC do in these assays?
WRN helicase inh: 3%; PI5P4Ka inh: -16; Tb PGK inh: -8%; FEN1 inh: -2%; Glioma ERSR ind: 12%; Pin1 inhibitor: 2%

What do the screens show for `C/C=C/c1ccc(OCCCNC2CCCC2)c(OC)c1`?
WRN helicase inh: -7%; PI5P4Ka inh: -1; Tb PGK inh: -1%; FEN1 inh: 3%; Glioma ERSR ind: -2%; Pin1 inhibitor: -11%

Assay outcomes (PubChem BioAssay)
